Experimental data reported in ChEMBL document CHEMBL1157539, “Thousands of chemical starting points for antimalarial lead identification” (Nature, 2010).

System: Plasmodium falciparum
Test: GSK_TCMDC: Inhibition of Plasmodium falciparum 3D7 in whole red blood cells, using parasite LDH activity as an index of growth. Test compounds present at 2uM
Assay type: functional

SMILES	Inhibition [%]
CSc1ccc(NC(=O)Nc2cc(C)nc3ccccc23)cc1	100
N.Nc1nc2c(ncn2COC2COP(=O)(O)OC2)c(=O)[nH]1 (centres undefined)	81
COc1c(C2CCN(CCCCNC(=O)C=Cc3cc4cc(Cl)ccc4o3)CC2)ccc2c1CCCC2	87
COCCn1c(-c2nc(-c3ccc(F)cc3)cnc2N)nc2ccccc21	98
O=C(Nc1ccc(Cl)cc1)c1ccc(CN2CCCN(Cc3cccc(F)c3)CC2)cc1.O=C(O)C(F)(F)F	91
CC(=O)C=C1CC(=O)N(C[C@@H](O)[C@H]2O[C@@H]3OC(C)(C)O[C@@H]3[C@H]2O)c2ccccc2N1	90
COc1cc(C)c(NC(=O)c2cccc3c(=O)c(C)c(-c4ccccc4)oc23)cc1OC	86
CCCCCCNC(=N)c1ccc(OCCCCCOc2ccc(C(=N)NCCCCCC)cc2)cc1.Cl	97
O=c1cc(NCCCNCc2[nH]c3cc(Cl)cc(Cl)c3c2Cn2cccn2)[nH]c2ccccc12	86
Cc1ccc(CN2CCN(c3cc4c(cc3Cl)CCN4C(=O)Cc3ccc(Cl)c(NC(=O)Nc4cccc(C#N)c4)c3)CC2)cc1	92
Cc1cccc2nc(-c3ccc(-c4ccc(NC(=O)Nc5cccc(C#N)c5)cc4)s3)[nH]c12	100
Cc1ccccc1C1CCN(C2CCC(NC(=O)c3cc4cc(Cl)ccc4o3)CC2)CC1 (centres undefined)	89
O=C(c1cccc(-c2cccc(-c3nc4cc(C(F)(F)F)ccc4[nH]3)c2)c1)N1CCCCC1CN1CCC(O)C1 (centres undefined)	91
NC1CCN(c2nc(NCCc3ccc(O)cc3)nc(NCc3ccccc3-c3ccc(C(F)(F)F)cc3)n2)CC1.O=C(O)C(F)(F)F	100
O=C(/C=C/c1ccc(Cl)c(Cl)c1)NCCCCCCN1CCCN(C(=O)Nc2cc(Cl)cc(Cl)c2)CC1	98
Cc1cc(N[C@@H](Cc2ccccc2)C(=O)NCc2cccc(F)c2)nc(NCCCOC(C)C)n1.O=C(O)C(F)(F)F	100
CC(NC(C)c1cccc(Cl)c1)C(=O)Nc1cc(C(F)(F)F)ccc1N1CCOCC1 (centres undefined)	89
Cc1cc(C(=O)CN2C(=O)NC3(CCOc4ccccc43)C2=O)c(C)n1Cc1ccc(F)cc1 (centres undefined)	95
COc1ccc(C(C(=O)NC2CCN(C[C@H](O)c3ccnc4ccc(OC)cc34)CC2)N2CCN(c3ccc(Cl)c(Cl)c3)CC2)cc1 (some centres undefined)	100
CN(C)CCOc1cc(NC(=O)Nc2ccc3c(c2)CCCC3=O)ccc1I	94

SMILES	Inhibition [%]
O=C(Nc1ccccc1)N(Cc1ccc(-c2ccc(CNC3CCCC3)cc2)cc1)C1CCN(Cc2ccccc2)CC1.O=C(O)C(F)(F)F	100
Cl.N=C(N)c1ccc(NN=Cc2ccc(Oc3ccc(C(=N)N)cc3)cc2)cc1	99
O=C(C=Cc1ccc(Cl)c(Cl)c1)NCCCCCN1CCC(CCCNS(=O)(=O)c2ccc(Br)cc2)CC1	93
CCCc1ccc(NC(=O)c2ccc(CN3CCCN(Cc4ccc(OC)cc4)CC3)cc2)cc1.O=C(O)C(F)(F)F	81
CC(C)(C)c1ccc(NC(=O)c2cccc(CN3CCCN(Cc4ccsc4)CC3)c2)cc1.O=C(O)C(F)(F)F	96
CCn1c(=O)c(C(=O)Nc2cc(Cl)c(OC)cc2OC)nc2ccccc21	86
CC(=O)Nc1ccc(OCCCN(Cc2ccccc2OC(F)(F)F)c2ccc(C(F)(F)F)c(C#N)c2)c(Cl)c1	91
Cl.NC1=NC(c2ccccc2)N(OCc2ccccc2)C(N)=N1 (centres undefined)	96
O=C(Nc1cccc(C(F)(F)F)c1)c1cccc(S(=O)(=O)NCC2CCN(CC3CCCCC3)CC2)c1.O=C(O)C(F)(F)F	97
Cc1cc(N(C)CCN(C)C)nc(Nc2ccc(Br)cc2)n1	97
O=C(NC1CCC(N2CCCC(OCc3ccccc3)C2)CC1)c1cc2ccccc2[nH]1 (centres undefined)	94
CCOc1cc(C)ccc1C1CCN(CCCCNC(=O)c2ccc(NC(=O)c3cc(Cl)cc(Cl)c3)cc2)CC1	99
Cc1cc(N2CCC(NS(=O)(=O)c3cccc4cccnc34)CC2)nc(Nc2cccc(C#N)c2)n1.O=C(O)C(F)(F)F	98
Cl.N#Cc1ccc2c(c1)CN(CCC1CCC(NC(=O)c3cc4cnccc4[nH]3)CC1)CC2 (centres undefined)	97
O=C(NCc1ccccc1)NC1CCN(c2ccnc3cc(Cl)ccc23)C1.O=C(O)C(F)(F)F (centres undefined)	94
CC(C)(C)c1ccc(CN2CCC(NC(=O)c3ccc(-c4ccccc4F)s3)CC2)cc1.O=C(O)C(F)(F)F	85
Cc1[nH]c(C)c(-c2ccc(-c3ccccc3F)nc2)c(=O)c1Br	97
COc1ccc(C(=O)C2CC2CN(C)CCC(O)c2ccc(Cl)c(Cl)c2)cc1 (centres undefined)	94
COc1ccc(CNCc2ccsc2)cc1-c1ccc(S(=O)(=O)NCCN2CCCC2)s1.O=C(O)C(F)(F)F	100
